Experimental data as given in PubChem BioAssay AID1159580 (chemical genetic matrix, 2015).
In all, about 5,500 compounds went through this assay and about 2,000 (36%) were called active. Inconclusive results (about 18%) are left out. Rule as the data show it: active = normalized growth mostly below about 0.91 (no sharp cut-off); inconclusive = no clear call, values can overlap the other calls; inactive = mostly above about 0.92. Some of the results follow.

Experiment: chemical genetic growth profiling, strain panel (AID 1159580);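 also: tested at 20 µM; growth read once vehicle control cultures reached saturation at 30 °C; 1 = growth at the plate median or of vehicle wells; lower values mean less growth of the strain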
Details: growth OD

Measured: normalized growth

OC(c1cc(C(F)(F)F)nc2c(C(F)(F)F)cccc12)C1CCCCN1 (stereo not drawn)
inactive: S. cerevisiae deletion strains, locus YJR066W, strain TOR1, active compounds read low 0.936 | S. cerevisiae deletion strains, locus YJR075W, strain HOC1, active compounds read low 0.978 | S. cerevisiae deletion strains, locus YKL009W, strain mrt4, active compounds read low 0.987 | S. cerevisiae deletion strains, locus YKL068W, active compounds read low 0.99 | S. cerevisiae deletion strains, locus YKL085W, strain MDH1 (second series), active compounds read low 0.989 | S. cerevisiae deletion strains, locus YKL085W, strain MDH1, active compounds read low 0.989 | S. cerevisiae deletion strains, locus YKL160W, strain elf1, active compounds read low 0.99 | S. cerevisiae deletion strains, locus YKL190W, strain CNB1, active compounds read low 0.99 | S. cerevisiae deletion strains, locus YKR001C, strain vps1, active compounds read low 1 | S. cerevisiae deletion strains, locus YKR026C, strain gcn3, active compounds read low 1.01 | S. cerevisiae deletion strains, locus YKR091W, strain srl3, active compounds read low 1 | S. cerevisiae deletion strains, locus YLL001W, strain dnm1, active compounds read low 1 | S. cerevisiae deletion strains, locus YLL026W, active compounds read low 1.01 | S. cerevisiae deletion strains, locus YLL041C, strain sdh2, active compounds read low 1.02 | S. cerevisiae deletion strains, locus YLR027C, strain aat2, active compounds read low 0.996 | S. cerevisiae deletion strains, locus YLR039C, strain RIC1, active compounds read low 1.12 | S. cerevisiae deletion strains, locus YLR058C, strain SHM2, active compounds read low 0.991 | S. cerevisiae deletion strains, locus YLR102C, strain apc9, active compounds read low 0.991 | S. cerevisiae deletion strains, locus YLR113W, strain HOG1, active compounds read low 0.93 | S. cerevisiae deletion strains, locus YLR221C, strain rsa3, active compounds read low 1.02 | S. cerevisiae deletion strains, locus YLR258W, strain gsy2, active compounds read low 1.01 | S. cerevisiae deletion strains, locus YLR262C, strain YPT6 (second series), active compounds read low 1.11 | S. cerevisiae deletion strains, locus YLR262C, strain YPT6, active compounds read low 1.15 | S. cerevisiae deletion strains, locus YLR268W, strain sec22, active compounds read low 0.975 | S. cerevisiae deletion strains, locus YLR320W, strain mms22, active compounds read low 1.01 | S. cerevisiae deletion strains, locus YLR330W, strain CHS5, active compounds read low 0.992 | S. cerevisiae deletion strains, locus YLR342W, strain FKS1 (second series), active compounds read low 0.962 | S. cerevisiae deletion strains, locus YLR342W, strain FKS1, active compounds read low 1.01 | S. cerevisiae deletion strains, locus YLR357W, strain rsc2, active compounds read low 1.09 | S. cerevisiae deletion strains, locus YLR370C, strain arc18, active compounds read low 1 | S. cerevisiae deletion strains, locus YLR371W, strain rom2, active compounds read low 0.988 | S. cerevisiae deletion strains, locus YLR384C, strain iki3, active compounds read low 1.01 | S. cerevisiae deletion strains, locus YLR418C, strain cdc73, active compounds read low 0.931 | S. cerevisiae deletion strains, locus YML016C, strain PPZ1, active compounds read low 0.989 | S. cerevisiae deletion strains, locus YML032C, strain rad52, active compounds read low 0.978 | S. cerevisiae deletion strains, locus YML120C, strain ndi1, active compounds read low 1 | S. cerevisiae deletion strains, locus YML124C, strain tub3, active compounds read low 0.99 | S. cerevisiae deletion strains, locus YMR058W, strain fet3, active compounds read low 0.997 | S. cerevisiae deletion strains, locus YMR078C, strain ctf18, active compounds read low 0.994 | S. cerevisiae deletion strains, locus YMR125W, strain sto1, active compounds read low 1 | S. cerevisiae deletion strains, locus YMR129W, active compounds read low 0.997 | S. cerevisiae deletion strains, locus YMR205C, strain PFK2, active compounds read low 1.01 | S. cerevisiae deletion strains, locus YMR223W, strain ubp8, active compounds read low 0.973 | S. cerevisiae deletion strains, locus YMR231W, strain pep5, active compounds read low 1.01 | S. cerevisiae deletion strains, locus YMR307W, strain GAS1, active compounds read low 0.869 | S. cerevisiae deletion strains, locus YNL067W, strain RPL9B, active compounds read low 0.981 | S. cerevisiae deletion strains, locus YNL071W, strain lat1, active compounds read low 1.02 | S. cerevisiae deletion strains, locus YNL183C, strain NPR1, active compounds read low 0.93 | S. cerevisiae deletion strains, locus YNL209W, strain ssb2, active compounds read low 0.996 | S. cerevisiae deletion strains, locus YNL233W, strain BNI4, active compounds read low 0.959 | S. cerevisiae deletion strains, locus YNL248C, strain rpa49, active compounds read low 0.999 | S. cerevisiae deletion strains, locus YNL250W, strain rad50, active compounds read low 0.986 | S. cerevisiae deletion strains, locus YNL271C, strain bni1, active compounds read low 0.985 | S. cerevisiae deletion strains, locus YNL298W, strain CLA4, active compounds read low 0.995 | S. cerevisiae deletion strains, locus YNL307C, strain MCK1, active compounds read low 0.992 | S. cerevisiae deletion strains, locus YNL322C, strain KRE1 (second series), active compounds read low 0.988 | S. cerevisiae deletion strains, locus YNL322C, strain KRE1, active compounds read low 0.987 | S. cerevisiae deletion strains, locus YNR049C, strain mso1, active compounds read low 1.01 | S. cerevisiae deletion strains, locus YNR052C, strain pop2, active compounds read low 0.99 | S. cerevisiae deletion strains, locus YOL006C, strain TOP1, active compounds read low 0.993 | S. cerevisiae deletion strains, locus YOL012C, strain htz1 0.986 | S. cerevisiae deletion strains, locus YOL147C, strain pex11, active compounds read low 1.01 | S. cerevisiae deletion strains, locus YOR001W, strain rrp6, active compounds read low 0.999 | S. cerevisiae deletion strains, locus YOR061W, strain CKA2, active compounds read low 0.991 | S. cerevisiae deletion strains, locus YOR069W, strain VPS5, active compounds read low 0.997 | S. cerevisiae deletion strains, locus YOR070C, strain gyp1, active compounds read low 1.01 | S. cerevisiae deletion strains, locus YOR080W, strain dia2, active compounds read low 1.02 | S. cerevisiae deletion strains, locus YOR083W, strain WHI5, active compounds read low 1.03 | S. cerevisiae deletion strains, locus YOR106W, strain vam3, active compounds read low 1.02 | S. cerevisiae deletion strains, locus YOR136W, strain idh2, active compounds read low 0.988 | S. cerevisiae deletion strains, locus YOR144C, strain elg1, active compounds read low 0.991 | S. cerevisiae deletion strains, locus YOR184W, strain ser1, active compounds read low 0.997 | S. cerevisiae deletion strains, locus YOR231W, strain MKK1, active compounds read low 0.959 | S. cerevisiae deletion strains, locus YOR265W, strain rbl2, active compounds read low 1 | S. cerevisiae deletion strains, locus YOR270C, strain vph1, active compounds read low 1.04 | S. cerevisiae deletion strains, locus YOR290C, strain snf2, active compounds read low 0.991 | S. cerevisiae deletion strains, locus YOR316C, strain cot1, active compounds read low 0.994 | S. cerevisiae deletion strains, locus YPL051W, strain arl3, active compounds read low 1.01 | S. cerevisiae deletion strains, locus YPL078C, strain atp4, active compounds read low 1 | S. cerevisiae deletion strains, locus YPL106C, strain sse1, active compounds read low 0.999 | S. cerevisiae deletion strains, locus YPL240C, strain hsp82, active compounds read low 1 | S. cerevisiae deletion strains, locus YPL256C, strain CLN2, active compounds read low 0.946 | S. cerevisiae deletion strains, locus YPR119W, strain clb2, active compounds read low 0.99 | S. cerevisiae deletion strains, locus YPR141C, strain kar3, active compounds read low 0.988 | S. cerevisiae deletion strains, locus YPR163C, strain tif3, active compounds read low 0.999 | S. cerevisiae deletion strains, locus YPR167C, strain met16, active compounds read low 0.993 | S. cerevisiae deletion strains, strain wtn01, active compounds read low 0.96 | S. cerevisiae strains, strain wild type, active compounds read low 0.983
